High-throughput results (PubChem BioAssay)
CBFb-RUNX1 inh = blocks binding between human CBF-beta and RUNX1; Potency, µM (titrated, usually from 59.8 µM), actives largely listed as inhibitors; AID 1477; 230,000 tested, under 10 active; Q01196+Q13951; AlphaScreen CBFb-His/RUNX1-biotin binding, biochemical
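Inhibition was taken as any reduction in AlphaScreen signal from the CBF-beta–RUNX1 pair (His and biotin tags, 30 nM each), measured after compound (15 min) and bead (90 min) incubations at room temperature.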
VDR inh = inhibitors of human vitamin D receptor | P11473 | Potency, µM, hits mostly inhibitors | VDR-SRC2-3 peptide fluorescence polarization, 2 h | 400,000 compounds, 0.93% hits | AID 504847
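Reagent solutions, kept cold and dark, are dispensed first; compounds are then pinned in at 23 nl, plates briefly spun, and incubated 2 h at ambient temperature. Inhibition of VDR–SRC2-3 peptide binding is read by fluorescence polarization.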
KCNH2 3.1 inh = blocks the human KCNH2 3.1 channel isoform | AID 720553 | U2OS KCNH2 3.1, thallium flux FluxOr; hits give low values | 340,000 compounds, 0.95% hits | activity change, % (tested at about 1.8 µM);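 active = maximum activity change below -70%; inconclusive = maximum activity change from -70% to -50%; inactive = maximum activity change above -50%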;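 note: thallium influx rate constant from kinetic fluorescence after stimulation buffer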
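U2OS cells transduced with KCNH2 3.1 mutant virus (1.77 x 10^8 /mL, 4 h), plated overnight at 37 C, loaded 45 min with FluxOr dye plus Red40 quencher. Thallium flux rate constant from kinetic reads after stimulation buffer, normalised to controls.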
PLK1 PBD inh = inhibitors of human PLK1 polo-box domain binding | P53350 | Plk1 PBD binding of FITC phosphopeptide, fluorescence polarization | Potency, µM, hits mostly inhibitors | 360,000 compounds, 2.8% hits | AID 720504; note: series mostly up to about 57 µM; nearly all actives have a fitted effect of over 65% in size
Target sequence (P53350 whole entry, looked up, the tested form may be a part): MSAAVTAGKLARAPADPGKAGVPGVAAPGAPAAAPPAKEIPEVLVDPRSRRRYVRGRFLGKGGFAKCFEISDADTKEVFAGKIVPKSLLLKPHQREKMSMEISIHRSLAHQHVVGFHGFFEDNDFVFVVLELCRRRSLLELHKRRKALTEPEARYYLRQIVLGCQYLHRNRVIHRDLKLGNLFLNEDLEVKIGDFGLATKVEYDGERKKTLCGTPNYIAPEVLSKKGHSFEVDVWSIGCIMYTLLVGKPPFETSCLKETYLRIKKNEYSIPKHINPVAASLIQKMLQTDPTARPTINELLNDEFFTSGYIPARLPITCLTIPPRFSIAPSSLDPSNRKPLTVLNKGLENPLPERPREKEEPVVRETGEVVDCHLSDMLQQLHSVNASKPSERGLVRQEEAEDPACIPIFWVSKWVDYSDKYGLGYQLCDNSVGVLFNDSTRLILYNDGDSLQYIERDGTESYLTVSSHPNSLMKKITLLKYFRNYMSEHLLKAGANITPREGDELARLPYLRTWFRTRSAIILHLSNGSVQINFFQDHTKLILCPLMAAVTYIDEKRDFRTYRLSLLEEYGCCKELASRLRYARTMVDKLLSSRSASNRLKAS
hERG WT inh = KCNH2 (human, wildtype) channel inhibition; Q12809; U2OS, BacMam KCNH2, thallium flux FluxOr; hits give low values; activity change, % at 1.84 µM; 340,000 compounds, 0.37% hits;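 active = maximum activity change below -70%; inconclusive = maximum activity change between -70% and -50%; inactive = maximum activity change above -50%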
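U2OS cells transduced with wild-type KCNH2 virus are loaded with FluxOr dye for 45 min, and thallium flux is measured in kinetic reads before and after stimulation buffer. Rate constants are normalized to DMSO controls.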
MBNL1 CUG block = MBNL1-poly(CUG) RNA binding inhibition | 280,000 compounds, 0.036% hits | Potency, µM (series often up to 57.5 µM), actives largely listed as inhibitors | TR-FRET MBNL1-His/biotin-(CUG)12 binding, 665/545 ratio | Q9NR56 | AID 2675; active = well fitted inhibition curve with a large enough effect in the signal ratio, with a control signal flat, not every such curve was filed as active; inconclusive = small, poorly fitted or top-dose-only effect, or effect the other way, or a change in a side signal; inactive = no such curve, though single readings can be large or run the other way; the % refers to the signal ratio
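Ratiometric TR-FRET (665 over 545 nm, excitation 340 nm) tracks disruption of MBNL1-His/biotin-(CUG)12 complex after 60 min at room temperature, with compounds at 92 nM to 58 uM final.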
Of the large screens only hits and unclear results are named; the others gave an inactive call. This is a sample that favours compounds with a hit; in the whole collection about 3.8% have one here. Unless noted, calls come from the whole dose curve; as a rule, active = well fitted curve in the direction sought with a large enough effect; inconclusive = small, poorly fitted or top-dose-only effect, or another doubt; inactive = no such curve, though single readings can be large; an effect the other way counts as inactive or inconclusive.

Cc1ccc(CN(C(=O)COc2ccc(C(C)(C)C)cc2)C2CCS(=O)(=O)C2)o1 (stereo unspecified)	none (no result: CBFb-RUNX1 inh, KCNH2 3.1 inh, PLK1 PBD inh, hERG WT inh, MBNL1 CUG block)
CC1CCc2c(sc(NS(=O)(=O)c3ccccc3)c2C(=O)OC(C)C)C1 (stereo unspecified)	VDR inh inconclusive, PLK1 PBD inh 17µM, MBNL1 CUG block inconclusive
COC(=O)c1ccc2nc(C3CCCCC3)c(Cc3ccccc3C(F)(F)F)n2c1	none (no result: CBFb-RUNX1 inh, VDR inh, KCNH2 3.1 inh, hERG WT inh, MBNL1 CUG block)
COc1cc(OC)cc(C(=O)NC(=S)Nc2cccnc2)c1	none
COc1cc(C(c2nnnn2C2CCCC2)N2CCc3ccccc3C2)ccc1O (stereo unspecified)	PLK1 PBD inh 21µM
CCN(CC)C(=O)CSc1nc2c(sc(=S)n2-c2ccccc2)c(=O)n1Cc1ccco1	VDR inh 40µM, KCNH2 3.1 inh -78, PLK1 PBD inh 24µM
CCc1ccc(CNC(=O)C2CCN(c3nc4ccccc4nc3C(F)(F)F)CC2)cc1	none (no result: CBFb-RUNX1 inh, KCNH2 3.1 inh, PLK1 PBD inh, hERG WT inh, MBNL1 CUG block)
CC(C)c1ccc2oc(-c3ccc(Cl)c(NC(=O)c4cccs4)c3)nc2c1	none (no result: CBFb-RUNX1 inh, KCNH2 3.1 inh, PLK1 PBD inh, hERG WT inh, MBNL1 CUG block)
O=C(CCN1CCN(S(=O)(=O)c2cccc([N+](=O)[O-])c2)CC1)Nc1ccccc1F	PLK1 PBD inh 26.7µM, MBNL1 CUG block inconclusive (no result: CBFb-RUNX1 inh)
O=C1C(O)=C(O)C(=O)c2ccccc21	VDR inh 8.9µM (no result: CBFb-RUNX1 inh, MBNL1 CUG block)
COc1ccc(OC)c(NC(=S)NCC(c2cccnc2)N2CCOCC2)c1 (stereo unspecified)	PLK1 PBD inh 15µM
COc1ccc(C2/C=C\CN(CC(C)C)C(Cc3ccccc3)C(=O)N2Cc2ccc(F)cc2)cc1 (stereo unspecified)	none (no result: KCNH2 3.1 inh, PLK1 PBD inh, hERG WT inh, MBNL1 CUG block)
Cc1ccc(-n2c(N)c(C(=O)N3CCOCC3)sc2=S)cc1	VDR inh 89.1µM, PLK1 PBD inh 15µM, MBNL1 CUG block inconclusive
O=C(CCC1CCCC1)N1CCN(C(=O)c2ccco2)CC1	PLK1 PBD inh 24µM
O=C(O)c1cc(C(=O)O)cc(-c2ccc(/C=c3/sc4nc5ccccc5n4c3=O)o2)c1	none
N=C(N)S/C=C\C(=O)O	VDR inh 28µM (no result: KCNH2 3.1 inh, PLK1 PBD inh, hERG WT inh, MBNL1 CUG block)
CCc1nc2ccc(C(=O)O)cc2nc1CC	none (no result: MBNL1 CUG block)
CCOC(=O)c1c(C)[nH]c(CCC(=O)NCc2cc(OC)c(OC)c(OC)c2)c1C	none (no result: CBFb-RUNX1 inh, KCNH2 3.1 inh, PLK1 PBD inh, hERG WT inh, MBNL1 CUG block)
CC1(C)CC(=O)C=C(c2cccc(OC(=O)c3ccc(-c4ccccc4)cc3)c2)C1=O	KCNH2 3.1 inh -156, hERG WT inh -142 (no result: CBFb-RUNX1 inh, VDR inh, MBNL1 CUG block)
Cc1c(C(=O)N2CCCCC2)c(S(=O)(=O)N2CCC(C)CC2)c(C)n1C	VDR inh inconclusive, PLK1 PBD inh 21.2µM (no result: CBFb-RUNX1 inh)
O=C1/C(=C/c2ccc(O)c([N+](=O)[O-])c2)SC(=S)N1Cc1ccccc1	PLK1 PBD inh inconclusive (no result: KCNH2 3.1 inh)
S=c1ccss1	VDR inh 20µM (no result: CBFb-RUNX1 inh, KCNH2 3.1 inh, PLK1 PBD inh, hERG WT inh, MBNL1 CUG block)
CCN(CC)S(=O)(=O)c1ccc(N2CCOCC2)c(NS(=O)(=O)c2cccs2)c1	none (no result: CBFb-RUNX1 inh, MBNL1 CUG block)
Nc1nnc(CSCc2ccc(F)cc2)s1	PLK1 PBD inh 19µM
O=C(COC(=O)C1CC(=O)N(Cc2ccco2)C1)c1ccc(OC(=O)c2ccco2)cc1 (stereo unspecified)	CBFb-RUNX1 inh inconclusive, VDR inh inconclusive, PLK1 PBD inh inconclusive, MBNL1 CUG block inconclusive
CCCS(=O)(=O)c1ncc(Cl)c(C(=O)Nc2c(C(=O)c3ccccc3)oc3ccccc23)n1	none (no result: CBFb-RUNX1 inh, KCNH2 3.1 inh, PLK1 PBD inh, hERG WT inh, MBNL1 CUG block)
CCCCn1c(O)c(N=NC(=O)c2ccco2)c2ccccc21	VDR inh 50µM, PLK1 PBD inh 19µM, MBNL1 CUG block inconclusive
CCCc1nc(C(C)(C)O)c(C(=O)OCc2oc(=O)oc2C)n1Cc1ccc(-c2ccccc2-c2nn[nH]n2)cc1	none (no result: KCNH2 3.1 inh, PLK1 PBD inh, hERG WT inh, MBNL1 CUG block)
O=C(O)CCn1nnc(-c2ccccc2)n1	PLK1 PBD inh 21µM
O=C1NN(c2ccc(Cl)cc2)C(=O)/C1=C\c1ccc(-c2cccc(C(=O)O)c2)o1	VDR inh inconclusive, PLK1 PBD inh 24µM
O=C(O)CSCC(=O)N1CCN(S(=O)(=O)c2ccccc2)CC1	none
O=C(CCN1CCN(S(=O)(=O)c2ccc(Cl)cc2)CC1)Nc1ccccc1F	none
O=C1CN(c2ccccc2)C(=S)N1C(=O)c1ccc(Br)cc1	VDR inh inconclusive, PLK1 PBD inh 24µM (no result: CBFb-RUNX1 inh)
COCCN(CCOC)S(=O)(=O)c1ccc(Cl)nc1	PLK1 PBD inh 21µM
O=C(CSc1nc(-c2ccccc2)c(-c2ccccc2)[nH]1)NCc1ccco1	VDR inh inconclusive, PLK1 PBD inh 21µM
